Results filed as inconclusive are left out. The source made the active and inactive calls. How the source made its calls, unless noted: active means hit-call score of the fitted dose curve at least 0.9, where 1 is the maximum; inactive means score below 0.9.

A word on the AC50: it is the concentration at which the activity in the assay is half-maximal.

The nature of assay [1]: Tanguay_ZF_120hpf_MUSC: Oregon State University Tanguay Lab 120 Hour Post-fertilization zebrafish Assay for Muscle Malformation (AID 2284401). The gist of the method: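 Scored as a binary brightfield endpoint at 120 hpf, fitted versus DMSO. Single dechorionated wild-type (Tropical 5D) zebrafish embryos per well, statically exposed at 28C from 6 hpf onward with final DMSO 0.64%.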

A short description of assay [2]: CCTE_Shafer_MEA_dev_firing_rate_mean: CCTE's Neural Network Formation Assay for Mean Firing Rate, Shafer Lab (AID 2284031).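 Further: curve fitted for loss of firing so AC50 reflects decreased mean firing rate.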 The gist of the method:
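Read-out: spike count/recording length, averaged over active electrodes, then AUC across days 5, 7, 9, 12. Rat cortical cultures on MEA; continuous 12-day exposure, media and treatment renewed DIV 5, 9; DMSO baseline.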

The nature of assay [3]: CCTE_Shafer_MEA_dev_per_burst_spike_percent: CCTE's Neural Network Formation Assay for Percent of Spikes in a Burst, Shafer Lab (AID 2284032).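 Further: fitted as a decrease in burst spike percentage below DMSO baseline.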 The gist of the method:
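Value is trapezoidal AUC over recordings on days 5, 7, 9 and 12 of the well-mean fraction of spikes falling in single-electrode bursts; rat cortical cultures exposed continuously from plating, treatment renewed DIV 5 and 9, fitted downward against DMSO.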

Assay [4] in a line: CCTE_Shafer_MEA_dev_active_electrodes_number: CCTE's Neural Network Formation Assay for Number of Active Electrodes, Shafer Lab (AID 2284040; active means hit-call score of the fitted dose curve at least 0.9, where 1 is the maximum;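 further: potency for loss of active electrodes versus DMSO so lower counts are hits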). The gist of the method:
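Developing rat cortical networks on MEAs, exposed DIV 0–12. Value is the AUC of active-electrode counts (≥5 spikes/min) from days 5, 7, 9, 12, relative to DMSO.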

Assay [5] in a line: CCTE_Shafer_MEA_dev_burst_rate: CCTE's Neural Network Formation Assay for Burst Rate, Shafer Lab (AID 2284042).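 Further: potency for loss of burst rate below DMSO control.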 The gist of the method:
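Cells plated, treated day 0; recorded DIV 5, 7, 9, 12; fed and re-treated DIV 5, 9. Endpoint: bursts per recording time, active-electrode well mean, trapezoidal AUC, fitted in decreasing direction against DMSO baseline.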

Assay [6] in a line: CCTE_Shafer_MEA_dev_per_burst_interspike_interval: CCTE's Neural Network Formation Assay for Burst Interspike Interval, Shafer Lab (AID 2284044).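 Further: potency for a decrease of within-burst interspike interval below DMSO level.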 The gist of the method: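 Readout is the average time between spikes inside single-electrode bursts, taken as a well mean across bursting electrodes. Cortical neurons from rat developed networks on MEA plates under continuous 12-day exposure; recordings on days 5, 7, 9 and 12 were integrated by trapezoidal AUC.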

The nature of assay [7]: CCTE_Shafer_MEA_dev_burst_duration_mean: CCTE's Neural Network Formation Assay for Mean Burst Duration, Shafer Lab (AID 2284045).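 Further: curve fitted for loss meaning shorter burst duration than DMSO.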 The gist of the method: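 Network-formation assay in primary rat cortical neurons; treatment spans twelve days of development. Mean burst duration per well is integrated by trapezoidal AUC and fitted in the loss-of-signal direction against DMSO baseline.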

Assay [8] can be described thus: CCTE_Shafer_MEA_dev_interburst_interval_mean: CCTE's Neural Network Formation Assay for Mean Interburst Interval, Shafer Lab (AID 2284046).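 Further: well-mean interburst interval of bursting electrodes as AUC over four recording days; curve fitted for decrease in interburst interval relative to DMSO.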 The gist of the method:
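Developing rat cortical networks on 48-well MEAs receive compound from the day of plating. Burst intervals from each active electrode are averaged per well, and AUC over the recording days is fitted in the negative direction against DMSO.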

Assay [9] is described as follows: CCTE_Shafer_MEA_dev_inter_network_spike_interval_mean: CCTE's Neural Network Formation Assay for Mean Inter-network Spike Interval, Shafer Lab (AID 2284047). The gist of the method: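 Rat cortical cultures, 1.5 x 10^5 cells/well on 48-well MEA plates; continuous exposure days 0–12, medium and compound refreshed DIV 5, 9. Mean time between consecutive network-spike peaks; AUC across DIV 5/7/9/12; DMSO baseline, negative fitting direction.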

The nature of assay [10]: CCTE_Shafer_MEA_dev_network_spike_number: CCTE's Neural Network Formation Assay for Number of Network Spikes, Shafer Lab (AID 2284048).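 Further: fit as a loss of signal meaning fewer network spikes than DMSO.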 The gist of the method: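 Extracellular recordings from 16-electrode wells track network formation in rat cortical cultures under continuous treatment from plating. The endpoint is network spike number, expressed as AUC across DIV 5–12 relative to DMSO vehicle.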

Assay [11] can be described thus: CCTE_Shafer_MEA_dev_spike_duration_mean: CCTE's Neural Network Formation Assay for Mean Spike Duration, Shafer Lab (AID 2284051).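 Further: potency for a decrease in mean network spike duration versus DMSO.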 The gist of the method: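 Readout is the average length of network spikes, clustered firing across electrodes, summed over DIV 5, 7, 9 and 12 as area under the curve. Neurons from rat cortex developed networks on MEA plates under continuous 12-day exposure.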

The nature of assay [12]: CCTE_Shafer_MEA_dev_network_spike_duration_std: CCTE's Neural Network Formation Assay for Standard Deviation of Network Spike Duration, Shafer Lab (AID 2284052).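 Further: hits are decreases in network spike duration SD versus DMSO vehicle.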 The gist of the method:
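Read-out is the trapezoidal area-under-the-curve across recordings made on days 5, 7, 9 and 12, fitted in the negative direction against DMSO baseline. Neurons were primary rat cortical cells treated from day 0, with treatment renewed at each feed.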

Assay [13] can be described thus: CCTE_Shafer_MEA_dev_per_network_spike_spike_number_mean: CCTE's Neural Network Formation Assay for Mean Number of Spikes in a Network Spike, Shafer Lab (AID 2284053). The gist of the method:
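Continuous twelve-day exposure of developing rat cortical networks grown over 16 microelectrodes per well; spontaneous firing is captured at four time points, and the per-network-spike spike number is integrated over development by trapezoidal AUC.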

Assay [14] in a line: CCTE_Shafer_MEA_dev_per_network_spike_spike_percent: CCTE's Neural Network Formation Assay for Percent of Spikes in a Network Spike, Shafer Lab (AID 2284054). The gist of the method:
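Developing networks of rat cortical neurons are dosed at day 0 and recorded extracellularly four times up to day 12. The endpoint is the area under the curve of percent spikes in network spikes, fitted in the negative direction relative to DMSO.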

Assay [15] can be described thus: CCTE_Shafer_MEA_dev_LDH: CCTE's Lactate Dehydrogenase Assay for Cytotoxicity in the Neural Network Formation Assay, Shafer Lab (AID 2284068; active means hit-call score of the fitted dose curve at least 0.9, where 1 is the maximum;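 further: exposure for twelve days from plating with re-dosing on DIV 5 and 9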). The gist of the method: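 Cytotoxicity companion to network-formation recordings: rat cortical neurons received compound over 12 days of development, re-dosed at DIV 5 and 9 feeds. Viability was inferred from LDH enzyme activity relative to DMSO.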

Assay [16] can be described thus: CCTE_Shafer_MEA_dev_AB: CCTE's Alamar Blue Assay for Cytotoxicity in the Neural Network Formation Assay, Shafer Lab (AID 2284083; active means hit-call score of the fitted dose curve at least 0.9, where 1 is the maximum;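 further: resazurin reduction fluorescence as viability of cultured neurons; twelve days of exposure from plating with re-dosing on DIV 5 and 9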). The gist of the method: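 Fluorescent resazurin reduction serves as the viability read-out, with DMSO as negative control and baseline. Cells were primary rat cortical neurons grown on MEA plates and dosed from day 0 to day 12, treatment renewed on DIV 5 and 9.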
In general terms: Resazurin is reduced to fluorescent resorufin, in cell work by metabolically active cells.

The nature of assay [17]: CCTE_Shafer_MEA_dev_mutual_information_norm: CCTE's Neural Network Formation Assay for Mutual Information Normalization, Shafer Lab (AID 2284091).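 Further: mutual information between electrodes summarised as area under curve across four recording days; potency is for a decrease in mutual information relative to DMSO.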 The gist of the method: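 Exposure of primary rat cortical neurons began at plating and ran to DIV 12, with full media and treatment renewal after DIV 5 and 9 recordings. Mutual information AUC (DIV 5–12) was analysed for loss versus DMSO.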

Assay [18] in a line: CCTE_Shafer_MEA_dev_correlation_coefficient_mean: CCTE's Neural Network Formation Assay for Mean Correlation Coefficient, Shafer Lab (AID 2284093).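 Further: well mean pairwise spike train correlation integrated as AUC over recording days 5 to 12; potency fitted for loss of correlation relative to DMSO vehicle wells.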 The gist of the method:
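Read-out: well-mean correlation coefficient of spike trains between electrode pairs, collapsed over four recording days as trapezoidal area-under-the-curve. Developing rat cortical neuron networks grown on MEAs received test chemical continuously from plating.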

A short description of assay [19]: CCTE_Mundy_HCI_Cortical_Synap_Neur_Matur_NeuriteSpotCountPerNeuriteLength: CCTE's Synaptogenesis and Neurite Maturation Assay in rat cortical cells for Neurite Spot Count per Neurite Length, Mundy Lab (AID 2284210). The gist of the method: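 Neurite-associated synapse density (synaptophysin puncta per unit neurite length) is measured by fluorescence high-content imaging in rat cortical cultures treated from DIV 7 and fixed at DIV 12, with DMSO as negative control.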

A short description of assay [20]: CCTE_Mundy_HCI_Cortical_NOG_NeuriteLength: CCTE's Neurite Outgrowth Assay in rat cortical cells for Neurite Length, Mundy Lab (AID 2284213).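 Further: neurites imaged about 48 to 50 h after chemical exposure began.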 The gist of the method:
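First, rat primary cortical cells were plated and, 2 h later, given test chemical as a 1/10 dilution. Finally, βIII-tubulin immunostaining enabled automated imaging of neurite length.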

The nature of assay [21]: CCTE_Mundy_HCI_Cortical_Synap_Neur_Matur_NeuriteSpotCountPerNeuron: CCTE's Synaptogenesis and Neurite Maturation Assay in rat cortical cells for Neurite Spot Count per Neuron Count, Mundy Lab (AID 2284215). The gist of the method: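 Read-out: neurite-associated synaptophysin puncta per neuron, imaged by high-content analysis after MAP2, synaptophysin and Hoechst staining. Rat primary cortical cultures, dosed DIV 7 through DIV 12; DMSO served as baseline.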

Assay [22] in a line: CCTE_Mundy_HCI_Cortical_Synap_Neur_Matur_SynapseCount: CCTE's Synaptogenesis and Neurite Maturation Assay in rat cortical cells for Synapse Count, Mundy Lab (AID 2284218). The gist of the method: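 Read-out: synapse number per neuron, automated high-content imaging of fixed cells immunostained for MAP2 and synaptophysin plus Hoechst nuclei. Rat primary cortical cultures, AraC at DIV 5, chemical dosing DIV 7–12. Positive-direction fit relative to DMSO.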

A short description of assay [23]: CCTE_Mundy_HCI_hN2_NOG_NeuriteCount: CCTE's Neurite Outgrowth Assay in human hN2 cells for Neurite Count, Mundy Lab (AID 2284219; active means hit-call score of the fitted dose curve at least 0.9, where 1 is the maximum). The gist of the method:
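In this morphology assay, hNP1-derived neurons received test chemical 2 h post-plating and were fixed two days later in warm paraformaldehyde/sucrose containing Hoechst 33342. Neurites, labelled by rabbit anti-βIII-tubulin (1:800) and Alexa Fluor-488 (1:500), were counted automatically.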

Assay [24] in a line: CCTE_Mundy_HCI_hN2_NOG_NeuronCount: CCTE's Neurite Outgrowth Assay in human hN2 cells for Neuron Count, Mundy Lab (AID 2284221; active means hit-call score of the fitted dose curve at least 0.9, where 1 is the maximum). The gist of the method: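 Read-out is the number of betaIII-tubulin-positive neurons imaged by automated high-content analysis, with DMSO as negative control.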
Assay [25] can be described thus: CCTE_Mundy_HCI_Cortical_Synap_Neur_Matur_CellBodySpotCount: CCTE's Synaptogenesis and Neurite Maturation Assay in rat cortical cells for Cell Body Spot Count, Mundy Lab (AID 2284223). The gist of the method: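 Read-out: cell body-associated synaptophysin puncta per neuron, imaged after MAP2, synaptophysin and Hoechst staining. Rat cortical cells, AraC DIV 5, chemical dosing DIV 7, fixation DIV 12. Activity fitted in positive direction relative to DMSO baseline.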

The nature of assay [26]: CCTE_Mundy_HCI_hNP1_Casp3_7: CCTE's Caspase-Glo 3/7 Assay in human neuroprogenitor cells for Apoptosis, Mundy Lab (AID 2284240). The gist of the method: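 Neuroepithelial-lineage stem cells from WA09 embryonic cells were treated with chemicals after 40–44 h of culture. Twenty-four hours later, caspase-3/7 activation was detected luminescently after a 30 min room-temperature reagent step, with DMSO as baseline.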

The nature of assay [27]: CCTE_Mundy_HCI_Cortical_Synap_Neur_Matur_NeuronCount: CCTE's Synaptogenesis and Neurite Maturation Assay in rat cortical cells for Neuron Count, Mundy Lab (AID 2284242; active means hit-call score of the fitted dose curve at least 0.9, where 1 is the maximum;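 further: hits reduce neuron count versus DMSO baseline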). The gist of the method: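 Rat cortical cultures; AraC DIV 5; chemical dosing + media change DIV 7 to DIV 12 (288.33 h readout). Fix, Hoechst, anti-MAP2/anti-synaptophysin immunostain; HCI neuron count vs DMSO baseline.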

Turning to `CC(C)(C)C(=O)CC(=O)C(F)(F)C(F)(F)C(F)(F)F`, the molecule was classed as inactive in assay [1].
With `[CH3][Sn]([CH3])[CH3]`, the AC50 in [2] is 571 nM (active); in assay [3], 1620 nM (active); in [4], 212 nM (active); in assay [5], 559 nM (active); in [6] it was 2330 nM (active); in [7] it was 992 nM (active). The half-maximal activity concentration (AC50) is 2360 nM (active) in assay [8]; 94.4 nM (active) in [10]; 151 nM (active) in assay [11]; 77.3 nM (active) in assay [12]; 222 nM (active) in assay [13]; 221 nM (active) in assay [14]. Besides, the AC50 in assay [15] is 174 nM (active); in assay [16], 1580 nM (active); in assay [17], 221 nM (active); in [18] it was 222 nM (active); in assay [20] it was 1780 nM (active); in assay [21], 1770 nM (active). Further, the concentration at half-maximal activity (AC50) in assay [22] was 1790 nM (active); in assay [26], 5000 nM (active); in assay [27], 1670 nM (active). Besides, the call in assay [9], in [19], in [23], in assay [24] and in [25] was inactive.
With `FC(F)(F)C(F)(F)C(F)(F)C(F)(F)C(F)(F)C(F)(F)C(F)(F)CCI`, in assay [1], the outcome was inactive.
